The values that follow come from the supplement of paper PMC6555819.

Test in all cases: PBM binding z-score (relative to random genomic background probes); higher = stronger binding; sequences stand for … in GC…GCGATTGACAGCGTAGAATGAAGG
The subject of experiment [1] is FXR:RXRa (NR concentration 270 nM, RXRa partner concentration 90 nM). In a few lines: (§1)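 For binding z-scores, the reference was random background probes on custom Agilent 4×180K protein-binding microarrays. These arrays were incubated 1 h with ligand-free nuclear receptor dimers in PBS pH 7.4, 2% milk, 0.02% Triton X-100, 1 mM DTT, 0.2 mg/mL BSA and 0.4 mg/ml salmon testes DNA. Fluorescence was scanned after antibody detection of each partner (one per run) and regression-normalized.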

Experiment [2] has as its system LXRa:RXRa (NR concentration 270 nM, RXRa partner concentration 90 nM). In a few lines: as §1
Experiment [3] relates to LXRa homodimer (NR concentration 270 nM). In a few lines: as §1
The subject of experiment [4] is LXRb:RXRa (NR concentration 270 nM, RXRa partner concentration 90 nM). The essentials: as §1
The test system of experiment [5] is LXRb homodimer (NR concentration 270 nM). The essentials: as §1
For experiment [6], the system named is PPARa:RXRa (NR concentration 270 nM, RXRa partner concentration 90 nM). The essentials: as §1
Experiment [7] deals with PPARg:RXRa (NR concentration 180 nM, RXRa partner concentration 90 nM). The essentials: as §1
Experiment [8] deals with PPARg:RXRa 270nM:90nM, anti-RXR (NR concentration 270 nM, RXRa partner concentration 90 nM). In a few lines: as §1
Experiment [9] concerns PPARg:RXRa 30nM:10nM, anti-RXR (NR concentration 30 nM, RXRa partner concentration 10 nM). The essentials:
as §1

Experiment [10] relates to PPARg:RXRa 90nM:30nM, anti-RXR (NR concentration 90 nM, RXRa partner concentration 30 nM). The essentials: as §1
Experiment [11] concerns PPARg:RXRa DBDmut IVT, anti-RXR (DBD mutation: RXRa K156A/R161A, NR concentration 270 nM, RXRa partner concentration 90 nM). In a few lines: as §1
The test system of experiment [12] is PPARg:RXRa IVT, anti-PPARg (NR concentration 270 nM, RXRa partner concentration 90 nM). The essentials:
as §1

The subject of experiment [13] is PPARg DBDmut:RXRa IVT, anti-PPARg (DBD mutation: PPARg1 K132A/R137A, NR concentration 270 nM, RXRa partner concentration 90 nM). In a few lines: as §1
The test system of experiment [14] is PPARg DBDmut IVT, anti-PPARg (DBD mutation: PPARg1 K132A/R137A, NR concentration 270 nM). The essentials:
as §1

Experiment [15] relates to PPARg homodimer (NR concentration 180 nM). The essentials:
as §1

In experiment [16] the test system is PXR:RXRa (NR concentration 270 nM, RXRa partner concentration 90 nM). In a few lines: as §1
Experiment [17] has as its system PXR homodimer (NR concentration 270 nM). The essentials:
as §1

Experiment [18] concerns RARa:RXR (NR concentration 270 nM, RXRa partner concentration 90 nM). In a few lines: as §1
For experiment [19], the system named is RARa homodimer (NR concentration 270 nM). The essentials: as §1
The test system of experiment [20] is RARb:RXRa (NR concentration 270 nM, RXRa partner concentration 90 nM). In a few lines:
as §1

With ATCTCTAGGTAGAAGTTCAGTGAATCCCGAGGAT, the PBM binding z-score worked out at 0.0471 in experiment [1]; 0.223 in experiment [2]; 0.0969 in [3]; 0.0752 in experiment [4]; 0.257 in [5]; 2.6 in experiment [6]. Further, the PBM binding z-score came to 4.33 in [7]; 5.62 in experiment [8]; 4.14 in [9]; 5.52 in experiment [10]; 0.0712 in [11]; 1.23 in [12]. In addition, the PBM binding z-score amounted to 0.95 in [13]; 0.43 in experiment [14]; 0.271 in [15]; 0.947 in [16]; 1 in [17]; 0.436 in experiment [18]. The PBM binding z-score worked out at 0.785 in [19] and 1.07 in experiment [20].
As to CTACAAAGGTGAACAAGGTCGTTGATTACTATTC, the PBM binding z-score in [1] is 2.91; in [2] it was 2.94; in experiment [3], 0.453; in [4], 3.1; in [5], -0.0435; in experiment [6], 4.39. For the same sequence, the PBM binding z-score in [7] was found to be 3.3; in experiment [8] it was 3.46; in [9], 0.912; in experiment [10] it was 2.84; in [11] it was 3.31; in [12], 3.77. Also, the PBM binding z-score amounted to 0.982 in experiment [13]; 0.418 in experiment [14]; 1.57 in experiment [15]; 3.89 in experiment [16]; 2.18 in [17]; 3.61 in experiment [18]. For the same sequence, the PBM binding z-score in [19] was determined as 0.686; in [20], 3.63.
With GGAACGATGGCAAGTTGATAGCAGAGTTTGATGG, the PBM binding z-score was -0.624 in experiment [1]; -0.756 in [2]; -0.63 in [3]; -0.971 in [4]; -1.01 in [5]; -0.654 in experiment [6]. The PBM binding z-score in experiment [7] was 0.339; in experiment [8], -0.873; in [9], -0.448; in [10], -0.709; in experiment [11], 0.0538; in experiment [12], -0.751. The PBM binding z-score in [13] was -1.07; in [14] it was -0.527; in [15], -1.16; in experiment [16], -0.323; in experiment [17], -0.221; in experiment [18] it was -0.504. In addition, the PBM binding z-score in experiment [19] was -0.494; in [20] it was -0.496.
Regarding ACTAGTCGGTCAGCTGAGGTCACACACAATTCGG, the PBM binding z-score in experiment [1] came out at 5.04; in experiment [2] it was 4.68; in experiment [3], 4.97; in experiment [4], 3.86; in experiment [5], 1.32; in experiment [6], 4.15. Moreover, the PBM binding z-score worked out at 2.51 in [7]; 2.99 in experiment [8]; 0.573 in experiment [9]; 2 in experiment [10]; 3.9 in experiment [11]; 3.98 in experiment [12]. Moreover, the PBM binding z-score in [13] stood at 0.395; in [14], 0.525; in experiment [15] it was 3.35; in experiment [16], 5.95; in [17] it was 2.63; in experiment [18] it was 4.69. Further, the PBM binding z-score worked out at 2.2 in [19] and 4.16 in [20].
CCTACTGGGCCAAAAAGGTTATTGATGCCGATAA: the PBM binding z-score was -0.207 in experiment [1]; 0.612 in experiment [2]; 0.14 in experiment [3]; 1.08 in [4]; -0.751 in experiment [5]; 2.15 in experiment [6]. Further, the PBM binding z-score in experiment [7] was 0.965; in [8], 1.85; in experiment [9], 0.374; in [10], 1.29; in [11], 3.45; in [12] it was 2.94. The PBM binding z-score is -0.965 in experiment [13]; -0.43 in experiment [14]; 0.601 in [15]; 0.934 in experiment [16]; 0.529 in experiment [17]; 1.67 in experiment [18]. Moreover, the PBM binding z-score in experiment [19] came out at 0.386; in [20] it was 1.15.
In the case of CCTTACGGGTCACTGACAGGTAATAGCATTTGGA, the PBM binding z-score is 5.68 in [1]; 3.58 in experiment [2]; 0.0221 in [3]; 3.16 in experiment [4]; -0.0553 in [5]; 5.08 in experiment [6]. For the same sequence, the PBM binding z-score in [7] turned out to be 4.51; in [8], 4.42; in [9], 1.29; in [10] it was 3.12; in experiment [11], 3.21; in [12], 3.64. Also, the PBM binding z-score in experiment [13] is 1.3; in experiment [14] it was 1.52; in experiment [15] it was 4.26; in experiment [16], 2.95; in experiment [17] it was -0.116; in [18] it was 4.05. Besides, the results for the PBM binding z-score in experiment [19] and in experiment [20] were 1.66 and 3.79, respectively.
As to GCTCGGAGGACAAGGTCGGAGCTTTGTCCGTAGA, the PBM binding z-score in experiment [1] is -0.163; in [2] it was -0.153; in [3], -0.91; in experiment [4] it was -0.475; in experiment [5], -1.14; in experiment [6], 0.143. Besides, the PBM binding z-score in [7] was -1.09; in experiment [8], -0.163; in experiment [9], -1.12; in experiment [10], -0.578; in experiment [11], -1.06; in experiment [12] it was -0.138. Moreover, the PBM binding z-score was -1.21 in [13]; -1.93 in experiment [14]; -0.925 in experiment [15]; -0.155 in [16]; -0.823 in [17]; 0.146 in experiment [18]. Further, the PBM binding z-score in experiment [19] was -1.12; in experiment [20], 1.59.
